Laboratory results reported in PubChem BioAssay (NCATS).
Inconclusive results are not listed. Active and inactive are the calls of the source. Calls follow the shape of the dose curve; as a rule, active = well fitted curve in the direction sought with a large enough effect; inconclusive = small, poorly fitted or top-dose-only effect, or another doubt; inactive = no such curve, though single readings can be large; an effect the other way counts as inactive or inconclusive.

Experiments:
[1] = molecular target: Cytochrome P450 3A4 (Homo sapiens) (UniProt P08684); assay: qHTS Assay for Inhibitors and Substrates of Cytochrome P450 3A4 (AID 884); also: series mostly up to about 57 µM; % is scaled to controls: 0 for no effect and ±100 for the full control effect; nearly all actives have a fitted effect of over 50% in size
Method in brief: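 20 nM human CYP3A4 with 25 uM Luciferin-PPXE (at KM) in 200 mM KPO4, preincubated 10 min with compound; NADPH regeneration started a 60 min RT reaction. Luciferin detected by luminescence, normalized to 57 uM ketoconazole as full inhibition.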

[2] = Confirmation and Secondary Assay for Modulators of Hemoglobin Beta Chain Splicing at IVS2 654 locus (AID 910);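 also: HeLa cells stably carrying EGFP split by mutant beta-globin IVS2-654 intron; % of control where 0% means no effect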
Method in brief: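 HeLa cells stably expressing EGFP interrupted by β-globin IVS2-654 intron, seeded overnight in Opti-MEM/2% FCS, then treated 2 days at 37 °C. Restored splicing read as total peak GFP intensity per well by laser scanning cytometry (488 nm excitation, 500–520 nm emission); 500 nM antisense PNA as control.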

[3] = Confirmation and Secondary Assay for Modulators of Hemoglobin Beta Chain Splicing at IVS2 705 locus (AID 930);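 also: HeLa cells stably expressing the EGFP-705 splicing reporter; series mostly up to about 46 µM; % of control where 0% means no effect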
Method in brief: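 HeLa cells stably carrying EGFP interrupted by mutant beta-globin IVS2-705 intron (CMV-driven) were seeded at 500 cells/well, treated next day with compound for 2 days at 37C; corrected splicing restores EGFP, read as total peak GFP intensity per well.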

[4] = Cellular Toxicity (caspase-3) N2a (AID 665);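 also: compound exposure lasted 16 h at 37 °C before readout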
Method in brief: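 Mouse N2a neuroblastoma cells (1500/well) were treated with compounds for 16 h at 37 °C, then caspase-3/7 activity was read by Caspase-Glo luminescence after 1 h at room temperature. Data were normalized to DMSO and 10 uM staurosporine; AC50 from Hill fits.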

[5] = Cellular Toxicity (caspase-3) NIH 3T3 (AID 666);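 also: caspase signal read after 16 h compound exposure; 0% = DMSO basal and 100% = 100 µM tamoxifen stimulation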
Method in brief: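 Mouse NIH 3T3 fibroblasts (1000 cells/well) were treated with compound for 16 hr at 37°C in complete medium; caspase-3/7 activity was read by Caspase-Glo luminescence. Normalized to DMSO and 100 uM tamoxifen; AC50 from Hill fits.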

[6] = Cellular Toxicity (caspase-3) Renal Proximal Tubule (AID 667);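 also: cells exposed to compound for 16 hours at 37 °C before detection; 0% = DMSO basal and 100% = 10 µM staurosporine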
Method in brief: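 AC50 derived by standard Hill fit of concentration-response data, normalized between DMSO basal and 10 uM staurosporine as 100% stimulation. Cells: primary rat kidney proximal tubule, 16 h treatment at 37 °C.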

[7] = Cell Viability - LYMP2-001 (AID 921);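 also: series mostly up to about 92 µM; cells exposed to compound for 24 h at 37 °C; 0% = DMSO only and full inhibition = tetraoctylammonium bromide control wells; nearly all actives have a fitted effect of over 70% in size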
Method in brief: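 Steps: seed 2500 lymphoblastoid cells/well; 5 hr, 37 C; add compound; 24 hr, 37 C; CellTiter-Glo reagent, 30 min room temperature; read luminescence. Concentration-response modeled by Hill equation for AC50.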

[8] = MultiTox-Fluor Cytotoxicity Assay - LYMP1-001 - Dead Cells (AID 946);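 also: 0% = DMSO and 100% = tetraoctylammonium bromide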
Method in brief: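 AC50 from Hill fit of concentration-response; data normalized to DMSO (basal) and 15 uM tetraoctylammonium bromide (100%). LYMP1-001 lymphoblastoid cells, 2500/well, 16 hr compound at 37 C; dead-cell protease fluorescence, Ex/Em 485/520.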

[9] = MultiTox-Fluor Cytotoxicity Assay - LYMP1-001 - Live Cells (AID 947);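 also: 0% = DMSO only and full inhibition = tetraoctylammonium bromide control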
[10] = Cell Viability - LYMP1-002 - Assay at 16 hr (AID 948);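 also: 0% = DMSO alone and full effect = 92 µM tetraoctylammonium bromide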
Method in brief: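 Seed 2500 LYMP1-002 cells per well in complete medium and hold 5 hr at 37 C. Add compound across a concentration series and incubate 16 hr at 37 C. Add CellTiter-Glo, wait 30 min at room temperature, read luminescence.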

[11] = molecular target: Cytochrome P450 2C9 (Homo sapiens) (UniProt P11712); assay: qHTS Assay for Inhibitors and Substrates of Cytochrome P450 2C9 (AID 883); also: % is scaled to controls: 0 for no effect and ±100 for the full control effect; nearly all actives have a fitted effect of over 60% in size
Method in brief: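 10nM CYP2C9 + 100uM Luciferin-H (=KM), 25mM KPO4; cpd 10 min 37C; NADPH regen, 60 min 37C; stop/detect with P450 Glo-Buffer 20 min; luminescence. Norm. to 57uM sulphaphenazole as full inhibition.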

[12] = molecular target: Cytochrome P450 2D6 (Homo sapiens) (UniProt P10635); assay: qHTS Assay for Inhibitors and Substrates of Cytochrome P450 2D6 (AID 891);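 also: luciferin methyl ether substrate demethylated by CYP2D6 with NADPH regeneration; % is scaled to controls: 0 for no effect and ±100 for the full control effect; nearly all actives have a fitted effect of over 60% in size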
Method in brief: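 Human CYP2D6 (5 nM) with 30 uM Luciferin-ME EGE (at Km) in 100 mM KPO4, compound preincubated 10 min, then NADPH regeneration system for 60 min at room temperature. Luciferin read by luminescence; normalized to 1.43 uM quinidine.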

[13] = molecular target: Cytochrome P450 2C19 (Homo sapiens) (UniProt P33261); assay: qHTS Assay for Inhibitors and Substrates of Cytochrome P450 2C19 (AID 899); also: % is scaled to controls: 0 for no effect and ±100 for the full control effect; nearly all actives have a fitted effect of over 60% in size
Method in brief: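 Luminescent read-out of luciferin formed from Luciferin-H EGE (10uM, equal to KM). Enzyme 5nM in 50mM KPO4; compound added, 10 min at 37C, then NADPH regenerating system for 60 min at 37C. Full inhibition defined by 57uM ketoconazole.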

Cytochrome P450 3A4 (Homo sapiens), sequence (P08684 whole entry, looked up): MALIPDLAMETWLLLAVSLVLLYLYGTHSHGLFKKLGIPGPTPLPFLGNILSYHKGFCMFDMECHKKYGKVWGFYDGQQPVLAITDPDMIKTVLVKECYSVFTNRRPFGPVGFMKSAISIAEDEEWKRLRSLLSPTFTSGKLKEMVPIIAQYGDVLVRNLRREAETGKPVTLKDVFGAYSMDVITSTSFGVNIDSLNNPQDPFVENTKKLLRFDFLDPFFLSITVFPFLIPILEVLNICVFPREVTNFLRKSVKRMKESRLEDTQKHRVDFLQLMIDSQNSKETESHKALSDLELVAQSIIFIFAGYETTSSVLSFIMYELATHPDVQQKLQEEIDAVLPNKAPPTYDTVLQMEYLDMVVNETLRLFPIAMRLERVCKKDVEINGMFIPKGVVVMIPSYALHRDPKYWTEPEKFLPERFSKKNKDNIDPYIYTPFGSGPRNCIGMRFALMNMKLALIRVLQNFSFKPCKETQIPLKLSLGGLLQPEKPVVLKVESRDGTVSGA
Cytochrome P450 2C19 (Homo sapiens), sequence (P33261 whole entry, looked up): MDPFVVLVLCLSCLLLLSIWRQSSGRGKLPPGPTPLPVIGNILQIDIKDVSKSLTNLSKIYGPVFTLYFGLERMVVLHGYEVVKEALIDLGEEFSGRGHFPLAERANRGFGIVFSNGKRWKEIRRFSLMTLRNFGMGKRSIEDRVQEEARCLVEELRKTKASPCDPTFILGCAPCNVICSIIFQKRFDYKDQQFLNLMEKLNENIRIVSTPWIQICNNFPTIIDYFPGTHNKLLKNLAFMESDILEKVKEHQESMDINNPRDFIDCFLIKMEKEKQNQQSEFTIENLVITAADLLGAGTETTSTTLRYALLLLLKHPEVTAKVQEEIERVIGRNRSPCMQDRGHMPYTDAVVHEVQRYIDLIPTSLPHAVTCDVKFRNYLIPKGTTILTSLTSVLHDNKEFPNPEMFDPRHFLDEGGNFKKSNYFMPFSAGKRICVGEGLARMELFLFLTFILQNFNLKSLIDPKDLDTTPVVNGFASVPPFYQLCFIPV
Cytochrome P450 2C9 (Homo sapiens), sequence (P11712 whole entry, looked up): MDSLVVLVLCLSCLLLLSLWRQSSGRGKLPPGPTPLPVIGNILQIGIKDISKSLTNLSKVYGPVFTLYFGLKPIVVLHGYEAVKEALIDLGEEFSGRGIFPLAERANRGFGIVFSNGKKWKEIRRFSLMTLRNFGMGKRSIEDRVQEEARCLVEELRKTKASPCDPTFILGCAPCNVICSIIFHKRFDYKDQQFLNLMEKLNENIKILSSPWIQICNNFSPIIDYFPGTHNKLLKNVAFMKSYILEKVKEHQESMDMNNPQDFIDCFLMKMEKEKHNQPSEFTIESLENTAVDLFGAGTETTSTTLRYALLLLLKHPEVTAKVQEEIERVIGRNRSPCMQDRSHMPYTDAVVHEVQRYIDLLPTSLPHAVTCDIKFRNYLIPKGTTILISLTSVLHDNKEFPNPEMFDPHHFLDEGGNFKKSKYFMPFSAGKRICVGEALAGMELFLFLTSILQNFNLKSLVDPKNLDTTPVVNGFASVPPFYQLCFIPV
Cytochrome P450 2D6 (Homo sapiens), sequence (P10635 whole entry, looked up): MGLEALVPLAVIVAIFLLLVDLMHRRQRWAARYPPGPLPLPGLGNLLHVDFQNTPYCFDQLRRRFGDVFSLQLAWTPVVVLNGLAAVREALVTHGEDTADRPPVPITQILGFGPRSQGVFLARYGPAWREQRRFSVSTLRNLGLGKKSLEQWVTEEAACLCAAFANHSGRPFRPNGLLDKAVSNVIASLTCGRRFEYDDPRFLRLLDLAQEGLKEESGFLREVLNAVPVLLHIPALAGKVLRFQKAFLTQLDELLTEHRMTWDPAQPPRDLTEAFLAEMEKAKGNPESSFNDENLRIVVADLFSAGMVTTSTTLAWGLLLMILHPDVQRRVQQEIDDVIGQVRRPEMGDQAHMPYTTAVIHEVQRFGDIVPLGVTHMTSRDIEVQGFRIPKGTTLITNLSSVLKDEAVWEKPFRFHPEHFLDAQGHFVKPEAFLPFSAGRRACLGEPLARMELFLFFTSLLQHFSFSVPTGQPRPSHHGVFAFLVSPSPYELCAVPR

CC(=O)NCc1c(I)c(NC(C)=O)c(I)c(C(=O)O)c1I
inactive: outcome [1] | outcome [2] | outcome [3]

CC(=O)Nc1ccc(C(=O)O)cc1
inactive: outcome [4] | outcome [5] | outcome [6] | outcome [1] | outcome [7] | outcome [8] | outcome [9] | outcome [10]

CC(=O)NS(=O)(=O)c1ccc(N)cc1
inactive: outcome [4] | outcome [5] | outcome [6] | outcome [2] | outcome [7] | outcome [3] | outcome [8] | outcome [10]

O=C1c2cccc(O)c2C(=O)c2c(O)cccc21
inactive: outcome [4] | outcome [5] | outcome [6] | outcome [1] | outcome [2] | outcome [3] | outcome [8] | outcome [9] | outcome [10]

Nc1ccc(S(=O)(=O)c2ccc(N)cc2)cc1
inactive: outcome [4] | outcome [5] | outcome [6] | outcome [2] | outcome [7] | outcome [3] | outcome [8] | outcome [9] | outcome [10]

CCCCCC(N)=O
inactive: outcome [4] | outcome [5] | outcome [6] | outcome [1] | outcome [7] | outcome [8] | outcome [9] | outcome [10]

O=C(c1ccccc1)C(O)c1ccccc1 (configuration not stated)
inactive: outcome [4] | outcome [5] | outcome [6] | outcome [1] | outcome [7] | outcome [8] | outcome [9] | outcome [10]

NS(=O)(=O)c1ccc(C(=O)O)cc1
inactive: Potency [11] | activity change, negative = inhibition [1] -0.84% [at 11.4 µM] | Potency [12] | Potency [13]

CC1CC(OC(=O)c2ccccc2O)CC(C)(C)C1 (configuration not stated)
inactive: outcome [4] | outcome [5] | outcome [6] | outcome [2] | outcome [7] | outcome [3] | outcome [8] | outcome [9] | outcome [10]

CC(=O)OCC(COC(C)=O)OC(C)=O
inactive: outcome [4] | outcome [5] | outcome [6] | outcome [1] | outcome [2] | outcome [7] | outcome [3] | outcome [8] | outcome [9] | outcome [10]

NC(=O)c1ccc([N+](=O)[O-])cc1Cl
inactive: outcome [1] | outcome [2] | outcome [3]

O=C(O)c1ccccc1OP(=O)(O)O
inactive: outcome [1] | outcome [2] | outcome [3]
